SMILES strings stand for the structures. The list shows a part of the results. The source made the active and inactive calls.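 Rule for the calls: active = signal rise of 40% or more at 20 µM, treated as a fluorescence artifact; inactive = the rest.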

The assay is described as follows: Rh110 fluorescence interference by putative Apaf-1 inhibitors, confirmation, artefact control for Apaf-1 inhibitor project, biochemical, 20 µM (AID 504615). To be noted: quenched caspase reaction, at 20 µM, active compounds read high.
For the molecule `O=C(O)c1cc(Cl)c(Cl)cc1C(=O)Nc1cccc2ncccc12`, the activation (fluorescence interference) was -4.02% (inactive). On to `O=c1cc(N2CCCCC2)c(-c2ccccc2)nn1Cc1cccc(F)c1`, for which the activation (fluorescence interference) is 9.4% (inactive). As for `Cc1ccc2nc(N3CCN(C(=O)c4ccco4)CC3)sc2c1`, the figure is -1.75% (inactive). Regarding `CC(=O)Nc1ccc(Nc2cc(C)nc(Nc3ccc(NC(C)=O)cc3)n2)cc1`, the activation (fluorescence interference) was 4.46% (inactive).

Turning to `CCN(CC(=O)NCc1cccs1)C(=O)c1cccc(S(=O)(=O)Nc2ccccc2OC)c1`, the activation (fluorescence interference) was -3.02% (inactive).

In the case of `O=[N+]([O-])c1c(NCCO)cc(Sc2nc3ccccc3s2)c2nonc12`, the activation (fluorescence interference) is 4.65% (inactive). As for `Cc1ccc2c(c1)C1CN(C)CCC1N2S(=O)(=O)c1ccc(Oc2ccc([N+](=O)[O-])cc2)cc1` (stereo not given), the figure is 1.73% (inactive); as for `O=C(Cc1cc(=O)[nH][nH]1)N/N=C/c1ccccc1[N+](=O)[O-]`, 0.43% (inactive).

Take `CCOC(=O)N1CCC(NC(=O)C(C)n2c3ccccc3c3cnn(C)c(=O)c32)CC1` (stereo not given): the activation (fluorescence interference) was 17.6% (inactive).

On to `CCC(=O)Nc1c(S(=O)(=O)c2ccccc2)c2nc3ccccc3nc2n1Cc1ccccc1`, for which the activation (fluorescence interference) was -0.44% (inactive). On to `CCCCCCCCCCOC(=O)Cn1c(COc2ccc(C)cc2)[n+](C)c2ccccc21`, for which the activation (fluorescence interference) was 25.8% (inactive). As for `C=CCn1c(N)c(C(=O)OCC(C)C)c2nc3ccccc3nc21`, the figure is 12% (inactive); as for `Cc1cc(N2CCCC2)ccc1NC(=O)COc1ccc(Cl)cc1`, 1.52% (inactive); as for `COC1=C(N2CCOCC2)C(=O)c2ccccc2C1=O`, 4% (inactive).

`CCN1C(=NCc2ccc(OC)cc2)N[C@@H](CCc2ccccc2)[C@H](C(=O)NCc2ccc(OC)cc2)[C@H]1C`: the activation (fluorescence interference) was 7.82% (inactive).

These data come from PubChem BioAssay.
